The values that follow come from PubChem BioAssay (NCATS).

Records with an inconclusive call do not appear. Active and inactive are the calls of the source. Unless noted, the call rests on the fitted dose curve; in most records, active means well fitted curve in the direction sought with a large enough effect; inconclusive means small, poorly fitted or top-dose-only effect, or another doubt; inactive means no such curve, though single readings can be large; an effect the other way counts as inactive or inconclusive.

Experiment [1] is described as follows: Validation screen for small molecules that induce DNA re-replication in SW480 colon adenocarcinoma cells (AID 504364). The procedure, abridged:
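Image-based DNA content read-out: Hoechst stain 40 min, total nuclear fluorescence intensity (ex 405 nm, em 500-530 nm) after 48 h compound exposure of 250 SW480 cells/well at 37 C, 5% CO2, versus DMSO vehicle.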

For experiment [2], the target named is Peptidyl-prolyl cis-trans isomerase NIMA-interacting 1 (Homo sapiens) (UniProt Q13526). Description: qHTS Validation Assay to Find Inhibitors of Pin1 (AID 504536; active means well fitted inhibition curve with a large enough effect in the polarisation, with a control signal flat, not every such curve was filed as active; the % refers to the polarisation). The gist of the method:
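Fluorescence polarization competition: compounds (titration) displace HiFluor-488-labeled Pin1-1b peptide from Pin1 (0.3 uM final) in pH 7.5 HEPES buffer with DTT, 10 min at room temperature; %Activity normalized to no-enzyme wells, curves fitted.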
For orientation: qHTS replaces the single test concentration by a dilution series.

In experiment [3] the target is Phosphoglycerate kinase, glycosomal (Trypanosoma brucei brucei) (UniProt P07378). Description: qHTS Validation Assay to Find Inhibitors of Phosphoglycerate Kinase (AID 504547). The procedure, abridged:
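In TEA buffer (100mM, pH 7.6) containing 5mM MgCl2 and 0.01% Tween-20, the GAPDH-coupled PGK reaction proceeded for 60 minutes at room temperature before a single luminescence reading using Kinase-Glo Plus.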

Experiment [4] has as its target phosphoglycerate mutase (Leishmania major) (UniProt Q4Q090). Put plainly: qHTS Validation Assay to Find Inhibitors of Phosphoglycerate Mutase (AID 504548). Further: series mostly up to about 58 µM. The procedure, abridged: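 Lm PGAM at 1.25 nM final with substrate in 100 mM TEA pH 7.6, 5 mM MgCl2, 0.01% Tween-20; 45 min at room temperature. Kinase-GloPlus added, 10 min, end-point luminescence read.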
Experiment [5] addresses Ubiquitin carboxyl-terminal hydrolase 1 (Homo sapiens) (UniProt O94782). Description: Inhibitors of USP1/UAF1: Pilot qHTS (AID 504865). Further: nearly all actives have a fitted effect of over 35% in size. Further: potency means the concentration at half of the fitted maximal effect. The procedure, abridged: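 1nM USP1/UAF1 + cpd, 15 min RT; start w/ Ub-Rho 150nM final; kinetic FL 480/540 nm, 6 reads q60 s. Buffer 50mM HEPES pH 7.8, 0.5mM EDTA, 1mM TCEP, 0.01% Tween-20, 0.1 mg/ml BSA.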
A short description of experiment [6]: qHTS for Inhibitors of ATXN expression: Validation of Cytotoxic Assay (AID 588349). Further: potency means the concentration at half of the fitted maximal effect. The gist of the method:
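Cytotoxicity counter-screen: ATP-based luminescent viability (CellTiter Glo) after 72 hr exposure of HEK293 cells to a compound titration at 37 degrees C.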

A short description of experiment [7]: qHTS for Inhibitors of ATXN expression: Validation (AID 588378). Further: nearly all actives have a fitted effect of over 75% in size. Further: potency means the concentration at half of the fitted maximal effect. The procedure, abridged:
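Cells: HEK293-ATXN2-FFLuc, phenol-red free DMEM, 2 h attachment. Compound pin-transfer, 24 h, 37 degrees C, 5% CO2. CellTiter-Fluor 30 min, Ex405/Em525; Bright-Glo 5 min, luminescence 2 s exposure.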

The target in experiment [8] is DNA dC->dU-editing enzyme APOBEC-3G (Homo sapiens) (UniProt Q9HC16). Put plainly: qHTS for inhibitors of Vif-A3G interactions: Validation (AID 588379). The procedure, abridged: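 Yellow fluorescence (Ex 488, Em 500-530) of Vif-coexpressing HeLa A3G-eYFP cells, scanned by Acumen cytometer, reports blocked A3G degradation. Cells plated at 700/well overnight at 37 deg C before compound addition, then a further overnight compound incubation at 37 deg C.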
DNA dC->dU-editing enzyme APOBEC-3G (Homo sapiens), sequence (Q9HC16 whole entry, looked up): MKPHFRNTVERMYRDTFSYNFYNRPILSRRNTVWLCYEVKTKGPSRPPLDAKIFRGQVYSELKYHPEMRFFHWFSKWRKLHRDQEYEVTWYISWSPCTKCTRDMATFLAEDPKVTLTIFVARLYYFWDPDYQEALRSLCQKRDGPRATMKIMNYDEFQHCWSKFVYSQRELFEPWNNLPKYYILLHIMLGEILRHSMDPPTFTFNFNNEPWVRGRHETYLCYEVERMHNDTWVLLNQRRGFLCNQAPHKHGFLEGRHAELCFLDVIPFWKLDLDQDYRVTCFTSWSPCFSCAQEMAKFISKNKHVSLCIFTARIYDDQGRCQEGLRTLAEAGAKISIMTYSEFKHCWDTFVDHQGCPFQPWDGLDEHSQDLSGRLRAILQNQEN

Experiment [9] addresses Estrogen receptor (Homo sapiens) (UniProt P03372). Description: qHTS assay for small molecule antagonists of estrogen receptor alpha signaling (AID 588513; active means well fitted curve in the direction sought with a large enough effect in the signal ratio, with a control signal flat, not every such curve was filed as active; the % refers to the signal ratio). The gist of the method:
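Beta-lactamase reporter, antagonist mode, HEK 293 GripTite cells; 0.5nM E2 stimulus, 18 h, 37 C; CCF4 dye 2 h RT; fluorescence. IC50 and efficacy from Hill fits, normalized to E2 and DMSO.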

Experiment [10] has the same target. Put plainly: qHTS assay for small molecule agonists of estrogen receptor alpha signaling (AID 588514; calls by dose curve; further: nearly all actives have a fitted effect of over 70% in size). The procedure, abridged:
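EC50 and efficacy came from Hill fits of beta-lactamase reporter signal (CCF4 dye, 2 h at room temperature) scaled between DMSO and 20 nM 17-beta-estradiol. Agonist mode: HEK293 ER-alpha-UAS-bla cells in charcoal/dextran-stripped serum medium, 18 h compound exposure at 37 C.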

Phosphoglycerate kinase, glycosomal (Trypanosoma brucei brucei), sequence (P07378 whole entry, looked up): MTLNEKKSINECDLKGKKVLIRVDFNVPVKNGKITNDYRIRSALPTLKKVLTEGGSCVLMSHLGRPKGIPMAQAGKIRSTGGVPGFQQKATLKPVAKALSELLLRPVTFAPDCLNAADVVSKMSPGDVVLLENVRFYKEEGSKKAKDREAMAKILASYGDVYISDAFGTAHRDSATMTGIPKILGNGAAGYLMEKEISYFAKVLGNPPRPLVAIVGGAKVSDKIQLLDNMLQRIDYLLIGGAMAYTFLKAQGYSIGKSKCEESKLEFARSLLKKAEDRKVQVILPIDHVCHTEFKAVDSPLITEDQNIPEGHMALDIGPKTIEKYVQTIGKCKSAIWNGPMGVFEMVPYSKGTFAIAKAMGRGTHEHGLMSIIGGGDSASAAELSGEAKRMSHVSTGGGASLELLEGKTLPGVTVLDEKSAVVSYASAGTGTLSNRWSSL
Ubiquitin carboxyl-terminal hydrolase 1 (Homo sapiens), sequence (O94782 whole entry, looked up): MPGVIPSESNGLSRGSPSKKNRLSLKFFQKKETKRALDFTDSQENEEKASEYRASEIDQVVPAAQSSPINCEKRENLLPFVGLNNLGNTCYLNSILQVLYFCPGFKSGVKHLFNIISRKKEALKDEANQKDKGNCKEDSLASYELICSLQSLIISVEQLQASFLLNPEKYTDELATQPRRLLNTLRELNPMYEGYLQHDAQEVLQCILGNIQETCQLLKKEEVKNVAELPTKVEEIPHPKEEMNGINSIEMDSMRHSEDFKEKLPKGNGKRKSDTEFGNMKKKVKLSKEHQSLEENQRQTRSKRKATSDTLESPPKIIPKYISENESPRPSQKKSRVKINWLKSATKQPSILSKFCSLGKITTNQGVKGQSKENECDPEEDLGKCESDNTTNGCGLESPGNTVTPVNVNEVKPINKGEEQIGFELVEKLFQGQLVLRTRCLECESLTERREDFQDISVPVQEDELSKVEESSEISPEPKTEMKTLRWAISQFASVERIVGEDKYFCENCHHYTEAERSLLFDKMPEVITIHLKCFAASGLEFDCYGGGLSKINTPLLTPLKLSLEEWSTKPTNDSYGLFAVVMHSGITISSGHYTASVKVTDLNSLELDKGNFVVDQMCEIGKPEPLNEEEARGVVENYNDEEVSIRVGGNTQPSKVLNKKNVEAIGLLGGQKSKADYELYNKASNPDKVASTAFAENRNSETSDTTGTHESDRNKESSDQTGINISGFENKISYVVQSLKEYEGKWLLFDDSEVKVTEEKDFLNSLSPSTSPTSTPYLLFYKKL
Peptidyl-prolyl cis-trans isomerase NIMA-interacting 1 (Homo sapiens), sequence (Q13526 whole entry, looked up): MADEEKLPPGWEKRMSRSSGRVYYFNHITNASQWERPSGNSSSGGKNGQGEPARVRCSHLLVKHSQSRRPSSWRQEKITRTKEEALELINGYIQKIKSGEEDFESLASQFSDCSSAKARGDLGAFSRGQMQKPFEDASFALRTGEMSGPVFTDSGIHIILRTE
Estrogen receptor (Homo sapiens), sequence (P03372 whole entry, looked up): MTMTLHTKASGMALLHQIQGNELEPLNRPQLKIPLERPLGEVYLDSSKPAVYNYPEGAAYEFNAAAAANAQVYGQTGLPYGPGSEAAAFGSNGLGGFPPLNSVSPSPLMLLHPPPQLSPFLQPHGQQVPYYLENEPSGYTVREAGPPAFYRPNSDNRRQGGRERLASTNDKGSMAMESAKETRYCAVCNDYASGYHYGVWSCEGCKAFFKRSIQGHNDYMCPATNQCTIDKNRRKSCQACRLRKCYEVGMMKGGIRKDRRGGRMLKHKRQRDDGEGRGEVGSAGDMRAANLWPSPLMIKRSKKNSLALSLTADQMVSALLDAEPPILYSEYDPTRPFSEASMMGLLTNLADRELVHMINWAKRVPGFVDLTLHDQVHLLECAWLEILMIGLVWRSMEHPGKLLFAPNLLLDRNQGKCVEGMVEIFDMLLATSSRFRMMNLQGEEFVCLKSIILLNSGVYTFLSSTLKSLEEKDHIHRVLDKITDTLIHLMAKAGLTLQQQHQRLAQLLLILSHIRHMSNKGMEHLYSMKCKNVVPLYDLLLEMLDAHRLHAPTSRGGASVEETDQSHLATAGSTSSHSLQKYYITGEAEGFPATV
phosphoglycerate mutase (Leishmania major), sequence (Q4Q090 1-553): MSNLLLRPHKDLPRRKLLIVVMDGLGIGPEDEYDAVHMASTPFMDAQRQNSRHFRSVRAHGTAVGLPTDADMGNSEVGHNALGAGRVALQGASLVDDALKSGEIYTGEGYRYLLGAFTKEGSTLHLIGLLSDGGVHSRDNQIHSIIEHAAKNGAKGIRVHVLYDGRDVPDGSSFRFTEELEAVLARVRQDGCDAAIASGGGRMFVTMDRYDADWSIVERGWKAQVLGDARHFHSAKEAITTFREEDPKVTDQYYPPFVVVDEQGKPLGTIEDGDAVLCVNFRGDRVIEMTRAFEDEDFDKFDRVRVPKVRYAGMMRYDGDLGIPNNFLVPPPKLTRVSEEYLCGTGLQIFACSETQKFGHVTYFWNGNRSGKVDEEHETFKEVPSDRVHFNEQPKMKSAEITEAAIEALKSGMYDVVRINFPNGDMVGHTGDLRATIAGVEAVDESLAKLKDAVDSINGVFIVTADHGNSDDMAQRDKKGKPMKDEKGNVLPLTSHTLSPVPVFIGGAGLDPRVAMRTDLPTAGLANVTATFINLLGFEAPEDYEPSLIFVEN

Regarding `COCCCC/C(=N\OCCN)c1ccc(C(F)(F)F)cc1`, the compound was classed as inactive in experiment [1], in [2], in [3] and in experiment [4]. The Potency entry in [5] and in experiment [6] was “inactive” each time.
`NC(N)=N/N=C/c1c(Cl)cccc1Cl`: the call in [1], in [2], in [3] and in experiment [4] was inactive. Also, the Potency entry in experiment [5] is “inactive”.
Take `CC[N+](C)(C)c1cccc(O)c1`: the outcome in experiment [1], in experiment [2], in experiment [3] and in experiment [4] was inactive. In addition, the Potency result in experiment [5], in experiment [6] and in [7] was “inactive” throughout.
Take `CN(C)CC[C@@H](c1ccc(Br)cc1)c1ccccn1`: the result in [1], in experiment [2], in experiment [3] and in experiment [4] was inactive. The Potency entry in experiment [5], in [6] and in [7] was “inactive” throughout.
For the compound `O=C(O)CP(=O)(O)O`, the outcome in experiment [1], in [2], in experiment [3] and in experiment [4] was inactive. The Potency entry in experiment [5] and in experiment [7] was “inactive” each time.
With `COCCc1ccc(OCC(O)CNC(C)C)cc1` (configuration not stated), the compound was called inactive in experiment [1], in experiment [2], in experiment [3] and in [4]. Besides, the Potency entry in experiment [5], in [6] and in [7] was “inactive” in each case.
Consider `CCN(CC)CCNC(=O)c1ccc(NC(C)=O)cc1`, for which the outcome in experiment [1], in [2], in experiment [3] and in experiment [4] was inactive. Moreover, the Potency result in [5], in [6] and in experiment [7] was “inactive” each time.
For `CCO/C([O-])=N/c1c[n+](N2CCOCC2)no1`, the result in experiment [1], in experiment [2], in experiment [3] and in experiment [4] was inactive. Besides, the Potency entry in experiment [5] and in experiment [7] was “inactive” throughout.
For `Cc1ccc(=O)n(-c2ccccc2)c1`, the compound was called inactive in experiment [1], in experiment [2], in experiment [3], in experiment [4] and in experiment [8]. Also, the Potency entry in [5], in experiment [6] and in [7] was “inactive” throughout.
With `CCCCNc1c(C(=O)OCC)c(C)nc2c1cnn2CC`, the call in experiment [1], in [2], in experiment [3], in experiment [4] and in experiment [8] was inactive. Also, the Potency result in experiment [5], in experiment [6] and in experiment [7] was “inactive” in each case.
As to `COc1cc(Cc2cnc(N)nc2N)cc(OC)c1OC`, the compound was classed as inactive in experiment [1], in [2], in experiment [3], in experiment [4], in [8] and in experiment [9]. For the same compound, the Potency entry in experiment [5], in experiment [6], in experiment [7] and in experiment [10] was “inactive” in each case.
In the case of `Cc1ccc(/C(=C\CN2CCCC2)c2ccccn2)cc1`, the call in experiment [1], in experiment [2], in [3] and in experiment [4] was inactive. Besides, the Potency entry in experiment [5], in experiment [6] and in [7] was “inactive” in each case.
With `CCOC(=O)C1=C(C)NC(C)=C(C(=O)OC)C1c1cccc([N+](=O)[O-])c1` (configuration not stated), the result in experiment [1], in experiment [2], in experiment [3] and in experiment [4] was inactive. Also, the Potency entry in [5] and in experiment [7] was “inactive” throughout.
Turning to `O=C(O)CN(CCOCCOCCN(CC(=O)O)CC(=O)O)CC(=O)O`, the call in experiment [1], in [2], in experiment [3] and in experiment [4] was inactive. Moreover, the Potency result in [5] and in [7] was “inactive” in each case.
Regarding `CN(C)C(=O)Oc1cccc([N+](C)(C)C)c1`, the compound was classed as inactive in experiment [1], in [2], in experiment [3] and in [4]. The Potency result in experiment [5], in [6] and in [7] was “inactive” throughout.
As to `c1ccc2c(c1)CCCC2C1=NCCN1` (configuration not stated), the compound was classed as inactive in experiment [1], in experiment [2], in experiment [3] and in [4]. The Potency result in experiment [5], in experiment [6] and in experiment [7] was “inactive” in each case.
Turning to `OCCN1CCN(CC/C=C2/c3ccccc3Sc3ccc(C(F)(F)F)cc32)CC1`, the outcome in experiment [1], in [2], in experiment [3] and in experiment [4] was inactive. Besides, the values for the Potency in experiment [5], in [6] and in [7] were 56.2 µM (active), 28.2 µM (active) and 17.8 µM (active), respectively.
As to `CN(C)C(=O)Oc1ccc[n+](C)c1`, the result in [1], in experiment [2], in [3] and in [4] was inactive. Moreover, the Potency result in [5] and in experiment [7] was “inactive” throughout.
As to `CCN(CC)CCNC(=O)c1cc(S(C)(=O)=O)ccc1OC`, the result in experiment [1], in experiment [2], in experiment [3] and in [4] was inactive. In addition, the Potency entry in experiment [5] and in [7] was “inactive” each time.
Take `CN(C(=O)CCCOc1ccc2[nH]c(=O)ccc2c1)C1CCCCC1`: the outcome in experiment [1], in [2], in experiment [3], in experiment [4] and in [8] was inactive. The Potency result in experiment [5], in experiment [6] and in [7] was “inactive” in each case.
As to `CSc1ccc(C(=O)c2[nH]c(=O)[nH]c2C)cc1`, the compound was classed as inactive in experiment [1], in [2], in experiment [3] and in experiment [4]. The Potency entry in experiment [5] and in experiment [7] was “inactive” throughout.
In the case of `COCC(=O)O[C@]1(CCN(C)CCCc2nc3ccccc3[nH]2)CCc2cc(F)ccc2[C@@H]1C(C)C`, the result in [1], in [2], in experiment [3] and in experiment [4] was inactive. In addition, in [5], the Potency entry is “inactive”. Further, the Potency in experiment [6] is 28.2 µM (active); in experiment [7], 15.8 µM (active).
For `CCn1nc(C(=O)O)c(=O)c2cc3c(cc21)OCO3`, the call in [1], in experiment [2], in experiment [3], in experiment [4] and in experiment [8] was inactive. The Potency entry in experiment [5], in experiment [6] and in experiment [7] was “inactive” each time.
For `NC(Cc1ccc(Cl)cc1)C(=O)O` (configuration not stated), the outcome in experiment [1], in experiment [2], in experiment [3] and in experiment [4] was inactive. Also, the Potency result in [5], in experiment [6] and in [7] was “inactive” each time.
With `CC(=O)Nc1nnc(S(N)(=O)=O)s1`, the outcome in experiment [1], in experiment [2], in [3], in experiment [4] and in experiment [9] was inactive. Also, the Potency result in [5], in experiment [6], in experiment [7] and in [10] was “inactive” throughout.
Consider `Cc1nc2c([nH]1)c(=O)n(C)c(=O)n2Cc1ccco1`, for which the call in experiment [1], in [2], in [3] and in experiment [4] was inactive. Besides, the Potency entry in experiment [5] and in [7] was “inactive” in each case.
With `CC(=O)OC(C)C[N+](C)(C)C` (configuration not stated), the result in experiment [1], in experiment [2], in experiment [3] and in experiment [4] was inactive. For the same compound, the Potency entry in experiment [5], in [6] and in [7] was “inactive” in each case.
